G9a block = qHTS Assay for Inhibitors of Histone Lysine Methyltransferase G9a; Potency, µM (titrated, usually from 102 µM), inactives show at the top dose activity, negative = inhibition, actives largely listed as inhibitors; AID 504332, 2011; actives 8.8% (n = 350,000); G9a H3K9 monomethylation, AlphaScreen, 2 h; also: % is scaled to controls: 0 for no effect and ±100 for the full control effect; nearly all actives have a fitted effect of over 75% in size
Target sequence (Q96KQ7 913-1193 limits assumed): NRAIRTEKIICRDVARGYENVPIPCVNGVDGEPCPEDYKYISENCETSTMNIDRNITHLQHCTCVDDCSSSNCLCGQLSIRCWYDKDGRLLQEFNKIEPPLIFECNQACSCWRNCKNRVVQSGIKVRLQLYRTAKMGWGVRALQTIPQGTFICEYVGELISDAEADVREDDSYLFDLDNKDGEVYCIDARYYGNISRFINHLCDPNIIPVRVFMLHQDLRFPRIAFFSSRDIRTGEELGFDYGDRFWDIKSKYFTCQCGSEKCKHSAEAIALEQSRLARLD
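Chemiluminescent proximity detection of H3K9 monomethylation, read after 10 min bead incubation in the dark. Reaction: 20 nM G9a, 500 nM biotin-H3K9 peptide, 20 uM SAM cofactor, 2 h, room temperature, following 15 min enzyme-compound preincubation.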
JMJD2A Tudor = qHTS Assay for Inhibitors of JMJD2A-Tudor Domain; actives 4.4% (n = 390,000); Potency, µM (doses to about 114 µM), without a hit: top-dose activity change, negative = inhibition, most hits filed as inhibitors; AID 504339, 2011; AlphaScreen JMJD2A-Tudor / H3K4me3 peptide binding; also: % is scaled to controls: 0 for no effect and ±100 for the full control effect; nearly all actives have a fitted effect of over 50% in size
HP1b chromo inh = HTS for Inhibitors of HP1-beta Chromodomain Interactions with Methylated Histone Tails; AID 540317, 2011; Potency, µM (titrated, usually from 114 µM), inactives show top-dose activity change, negative = inhibition, actives largely listed as inhibitors; Chromobox protein homolog 1 (Homo sapiens), P83916; AlphaScreen HP1-beta / biotin-H3K9me3 peptide binding; actives 0.56% (n = 390,000); also: nearly all actives have a fitted effect of over 70% in size
Target sequence (P83916 whole entry, looked up): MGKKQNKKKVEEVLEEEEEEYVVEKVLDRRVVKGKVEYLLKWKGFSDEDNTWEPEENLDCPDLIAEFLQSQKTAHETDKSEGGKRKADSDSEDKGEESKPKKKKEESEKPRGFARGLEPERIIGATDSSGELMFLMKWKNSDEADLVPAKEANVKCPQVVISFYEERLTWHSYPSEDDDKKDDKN
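HP1-beta protein (50 nM final) preincubated 30 min at room temperature with biotinylated H3(1-18)K9me3 peptide (50 nM) in PBS pH 7.4, 0.01% Tween-20, then compound added for 30 min. AlphaScreen streptavidin donor/nickel chelate acceptor beads (10 ug/mL final), 30 min dark, luminescence read.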
Sfp inh = qHTS Assay for Inhibitors of Bacillus subtilis Sfp phosphopantetheinyl transferase (PPTase) | AID 1490, 2009 | Biochemical Sfp PPTase activity, qHTS | 4'-phosphopantetheinyl transferase ffp (Bacillus subtilis), Q9F4F7 | Potency, µM, without a hit: largest response in the series, negative = inhibition, hits mostly inhibitors | actives 3.5% (n = 310,000);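 also: the enzyme is Sfp with the accession as filed and its product quenches rhodamine fluorescence; 0% = enzyme reaction without inhibitor and -100% = no enzyme wells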
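Compounds were incubated with enzyme (final 15 nM) for 15 min at room temperature before substrate addition started the reaction. Fluorescence at 525 nm excitation, 598 nm emission was recorded immediately and after 30 minutes.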
BAZ2B block = qHTS Assay for Inhibitors of BAZ2B. AlphaScreen BAZ2B-H3K14Ac peptide displacement. Potency, µM (highest dose often 114 µM), for the others: at the highest dose activity change, negative = inhibition, actives largely listed as inhibitors. actives 4.4% (n = 360,000). AID 504333, 2011; also: % is scaled to controls: 0 for no effect and ±100 for the full control effect; nearly all actives have a fitted effect of over 60% in size
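Protein-peptide AlphaScreen: BAZ2B 50 nM, b-H3K14Ac 50 nM, 1x PBS pH 7.4 + 0.01% Tween-20. Preincubation 30 min RT; cpd 30 min RT (top 110 uM); beads 20 min RT, light-protected.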
Active calls of the source: *; ? = inconclusive; / = no result given; [ ] = dose if it differs, or a comment. Most compounds without a hit are left out; they make up all but 12% or so of the library. Calls follow the shape of the dose curve; as a rule, active = well fitted curve in the direction sought with a large enough effect; inconclusive = small, poorly fitted or top-dose-only effect, or another doubt; inactive = no such curve, though single readings can be large; an effect the other way counts as inactive or inconclusive. Potency is read from the fitted curve at half-maximal effect.

SMILES	G9a block	JMJD2A Tudor	HP1b chromo inh	Sfp inh	BAZ2B block
COc1ccc(C(C)=O)cc1COC(=O)CNC(=O)c1ccc(Cl)cc1	50µM*	-2%	28%	12%	-3%
COc1ccc(NS(=O)(=O)NC(=O)c2c(C)n(C)c3ccccc23)cc1	40µM*	-22%	35%	-2%	-13%[57.1 µM]
Cc1c(C)n(Cc2ccc(Cl)cc2)c2ccc(C(=O)NCCN3CCOCC3)cc12	?	?	-8%	-19%	45µM*
CCCc1nc2c(C)cc(C)cc2c(N)c1CC	?	4.5µM*	-11%	0%	-34%
Cc1ccc(CNCCCn2cnc(C(=O)Nc3ccc(C)c(C)c3)n2)o1	/	-27%	-2%	/	/
COc1ccc(Nc2nnc(SCc3cn4c(C)cccc4n3)s2)cc1	?	-32%	4%	4%	?
CC(=O)Nc1ccc(S(=O)(=O)Nc2ccc3c(c2)CCC3)cc1	45µM*	-22%	-4%	-17%	-18%
OCCC#Cc1c(-c2ccsc2)sc2ccccc12	11µM*	-14%	18%	3%	-4%
COc1ccc(CNC(=O)c2ccc(S(=O)(=O)N3CCOCC3)cc2)cc1	-23%	1%	25%	/	-2%
CCN(CC)c1ccc(C(=O)NCc2ccc3c(c2)CCN3C(C)=O)cc1	-28%[59 µM]	-27%	33%	/	-17%
Cc1ccc(CC(=O)NCC(O)c2ccccc2)cc1 (stereo not given)	21%	-6%	14%	12%	5%
CCOC(=O)c1ccc(N2C(=O)c3n[nH]c(C)c3C2c2ccccc2OC)cc1 (stereo not given)	?	-34%	-4%	/	/
CC(C)N(C(=O)[C@H]1C[C@H](CC(=O)NCCN2CCOCC2)C(=O)N2CCc3c([nH]c4ccc(Cl)cc34)[C@]12C)C(C)C	/	-12%	28%	/	/
Cc1ccc(OCCCCN2CCc3ccccc3C2)c(C)c1	5%[0.501 µM]	-5%	43%	-21%	8%
O=C(C[C@@H]1C/C=C/CC[C@H](Cc2ccc(F)cc2)C(=O)OCCNC1=O)N[C@H](CO)Cc1ccccc1	/	-8%	33%	/	/
COc1cccc(C2c3c(ncn(-c4ccccc4OC)c3=N)Oc3ccc4ccccc4c32)c1 (stereo not given)	/	56µM*	/	/	/
CCCCc1nn2c(=O)cc(COC(=O)CNC(=O)COc3ccc(C)cc3)nc2s1	16%[59 µM]	-7%	24%	/	-2%
CCOC(=O)c1c(N)sc2c1CCC1C(=O)N(C3CCCCC3)C(=O)C21 (stereo not given)	?	-25%	-26%	20µM*	-6%
O=C(CSc1nnc(Cc2cc(=O)[nH]c(=O)[nH]2)n1-c1ccccc1)NCC1CCCO1 (stereo not given)	?	-11%[57.1 µM]	60%	12%	7%
N#CC1=C2SCN(Cc3ccco3)CN2C(=O)CC1c1c(F)cccc1Cl (stereo not given)	1.6µM*	14µM*	?	2.8µM*	-6%
CCc1ccc(OCc2cc(=O)n3c4c(sc3n2)CCCC4)cc1	-6%[59 µM]	-2%	39%	/	1%
Nc1ccc(S(=O)(=O)NNC(=O)C(=O)NNc2ccccc2)cc1	1.8µM*	-4%	23%	0%	-39%
Cn1c(=O)c2cc(S(=O)(=O)NC(C(=O)Nc3cccc(F)c3)c3ccccc3)ccc2n(C)c1=O (stereo not given)	18µM*	-13%	44%	9%	-14%
Cn1cccc1Cc1nnc(SCC(=O)Nc2ccccc2)n1-c1ccc(F)cc1	45µM*	?	36%	-17%	?
COc1cc(C(=O)Nc2ccc(NC(=O)c3ccc(C(C)(C)C)cc3)cc2)cc(OC)c1OC	2%[59 µM]	-8%	20%	/	-1%
SMILES	G9a block	JMJD2A Tudor	HP1b chromo inh	Sfp inh	BAZ2B block
NS(=O)(=O)c1ccc(CNC(=S)Nc2ccc(F)c(Cl)c2)cc1	-19%	-6%	34%	-12%	-1%
C=CCNC(=O)/C(C#N)=C/c1ccc(SC)cc1	-16%	-11%	20%	-11%	-4%
CCN(CC)C(=O)Nc1ccc(OC[C@H](O)CNC(C)(C)C)c(C(C)=O)c1	-45%[12.7 µM]	/	/	27%	/
COc1cc(CN2CC(=O)N(c3cccc(Cl)c3C)C2=S)cc(OC)c1OC	10%[2.33 µM]	-12%	5%	4%	-11%
Cc1cc(C)c(S(=O)(=O)Nc2cc(C)on2)c(C)c1	25%	-2%	28%	6%	-4%
Cn1cccc1Cc1nnc(SCC(=O)Nc2ccc(F)cc2)n1-c1ccc(F)cc1	45µM*	?	-17%	-20%	?
COc1cc2c(cc1OC)C(c1ccc(N(C)C)cc1)CC(=O)N2 (stereo not given)	?	?	-16%	-27%	?
CCC1CCCCN1S(=O)(=O)c1ccc(N2CCCCS2(=O)=O)cc1 (stereo not given)	10%[59 µM]	-8%	13%	/	-10%
COc1ccc(-c2n[nH]c(=S)n2-c2ccc(C)cc2C)cc1	14%[0.501 µM]	?	29%	-4%	-28%
O=c1[nH]c(/C=C/c2ccc([N+](=O)[O-])cc2)c([N+](=O)[O-])c(=O)[nH]1	28µM*	-3%	6%	0%	-4%
CN1CCN(c2cc(N3CCN(C(=O)c4ccco4)CC3)c3c4c(onc24)-c2ccccc2C3=O)CC1	35µM*	40µM*	?	16µM*	16µM*
CCN1CCc2nc3sc(C(=O)c4ccccc4)c(N)c3cc2C1	11µM*	?	0%	/	-33%[57.1 µM]
CCCc1c(C)nn(-c2ncccc2[N+](=O)[O-])c1C	34%[12.7 µM]	-1%	42%	17%	-22%
O=C(c1ccccc1)c1nn(-c2ccccc2)c2nnc(Cc3ccccc3)c(=O)n12	10µM*	?	8%	1%	-25%
O.O.O.O.O.O.O.O=S(=O)([O-])[O-].[Co+2]	?	/	/	79µM*	/
O=C(C=C1CCN(c2ncc(C(F)(F)F)cc2Cl)CC1)NNC(=O)Nc1ccccc1	11µM*	-12%	19%	7%	3%
COc1cc2[nH]c3c(N4CCN(c5ccccn5)CC4)ncnc3c2cc1OC	45µM*	-28%	-9%	10%	?
CC(=O)OC[C@H]1O[C@@H](O/N=C/C[C@@H]2C=C[C@H](OC(C)=O)[C@@H](COC(C)=O)O2)[C@H](OC(C)=O)[C@@H](OC(C)=O)[C@@H]1OC(C)=O	79µM*	/	/	0%	-12%
CCCCCCNC(=O)c1cc(-c2ccco2)nc2ccccc12	8.9µM*	20µM*	22µM*	?	35µM*
NC(=S)N=Nc1ccc(NN=C(N)N)cc1	?	11µM*	4µM*	0.56µM*	40µM*
Cc1cc(C)cc(OCCN2CCOCC2)c1	11µM*	28µM*	?	-12%	-31%
COC(=O)c1ccccc1NC(=O)CN1CCN(c2ccccn2)CC1	3%	-22%	36%	20%	-14%
CCN(Cc1ccccc1)C(=O)COC(=O)[C@@H]1CCCN1C(=O)c1cccs1	/	-12%	10%[57 µM]	/	/

From PubChem
